The whole screen tested about 360,000 compounds, of which about 16,000 (4.4%) were called active. Where a call stands in place of a potency, no number is given. Roughly 9% stayed inconclusive and do not appear here. The call rests on the fitted dose curve; in most records, active means well fitted inhibition curve with a large enough effect; inconclusive means small, poorly fitted or top-dose-only effect; inactive means no such curve, though single readings can be large or run the other way. Many of the other results were omitted from the sample, so actives are more common in it than they were.
Potency means the concentration at half of the fitted maximal effect.

Sequence of Bromodomain adjacent to zinc finger domain protein 2B (Homo sapiens) (Q9UIF8 whole entry, looked up, the tested form may be a part): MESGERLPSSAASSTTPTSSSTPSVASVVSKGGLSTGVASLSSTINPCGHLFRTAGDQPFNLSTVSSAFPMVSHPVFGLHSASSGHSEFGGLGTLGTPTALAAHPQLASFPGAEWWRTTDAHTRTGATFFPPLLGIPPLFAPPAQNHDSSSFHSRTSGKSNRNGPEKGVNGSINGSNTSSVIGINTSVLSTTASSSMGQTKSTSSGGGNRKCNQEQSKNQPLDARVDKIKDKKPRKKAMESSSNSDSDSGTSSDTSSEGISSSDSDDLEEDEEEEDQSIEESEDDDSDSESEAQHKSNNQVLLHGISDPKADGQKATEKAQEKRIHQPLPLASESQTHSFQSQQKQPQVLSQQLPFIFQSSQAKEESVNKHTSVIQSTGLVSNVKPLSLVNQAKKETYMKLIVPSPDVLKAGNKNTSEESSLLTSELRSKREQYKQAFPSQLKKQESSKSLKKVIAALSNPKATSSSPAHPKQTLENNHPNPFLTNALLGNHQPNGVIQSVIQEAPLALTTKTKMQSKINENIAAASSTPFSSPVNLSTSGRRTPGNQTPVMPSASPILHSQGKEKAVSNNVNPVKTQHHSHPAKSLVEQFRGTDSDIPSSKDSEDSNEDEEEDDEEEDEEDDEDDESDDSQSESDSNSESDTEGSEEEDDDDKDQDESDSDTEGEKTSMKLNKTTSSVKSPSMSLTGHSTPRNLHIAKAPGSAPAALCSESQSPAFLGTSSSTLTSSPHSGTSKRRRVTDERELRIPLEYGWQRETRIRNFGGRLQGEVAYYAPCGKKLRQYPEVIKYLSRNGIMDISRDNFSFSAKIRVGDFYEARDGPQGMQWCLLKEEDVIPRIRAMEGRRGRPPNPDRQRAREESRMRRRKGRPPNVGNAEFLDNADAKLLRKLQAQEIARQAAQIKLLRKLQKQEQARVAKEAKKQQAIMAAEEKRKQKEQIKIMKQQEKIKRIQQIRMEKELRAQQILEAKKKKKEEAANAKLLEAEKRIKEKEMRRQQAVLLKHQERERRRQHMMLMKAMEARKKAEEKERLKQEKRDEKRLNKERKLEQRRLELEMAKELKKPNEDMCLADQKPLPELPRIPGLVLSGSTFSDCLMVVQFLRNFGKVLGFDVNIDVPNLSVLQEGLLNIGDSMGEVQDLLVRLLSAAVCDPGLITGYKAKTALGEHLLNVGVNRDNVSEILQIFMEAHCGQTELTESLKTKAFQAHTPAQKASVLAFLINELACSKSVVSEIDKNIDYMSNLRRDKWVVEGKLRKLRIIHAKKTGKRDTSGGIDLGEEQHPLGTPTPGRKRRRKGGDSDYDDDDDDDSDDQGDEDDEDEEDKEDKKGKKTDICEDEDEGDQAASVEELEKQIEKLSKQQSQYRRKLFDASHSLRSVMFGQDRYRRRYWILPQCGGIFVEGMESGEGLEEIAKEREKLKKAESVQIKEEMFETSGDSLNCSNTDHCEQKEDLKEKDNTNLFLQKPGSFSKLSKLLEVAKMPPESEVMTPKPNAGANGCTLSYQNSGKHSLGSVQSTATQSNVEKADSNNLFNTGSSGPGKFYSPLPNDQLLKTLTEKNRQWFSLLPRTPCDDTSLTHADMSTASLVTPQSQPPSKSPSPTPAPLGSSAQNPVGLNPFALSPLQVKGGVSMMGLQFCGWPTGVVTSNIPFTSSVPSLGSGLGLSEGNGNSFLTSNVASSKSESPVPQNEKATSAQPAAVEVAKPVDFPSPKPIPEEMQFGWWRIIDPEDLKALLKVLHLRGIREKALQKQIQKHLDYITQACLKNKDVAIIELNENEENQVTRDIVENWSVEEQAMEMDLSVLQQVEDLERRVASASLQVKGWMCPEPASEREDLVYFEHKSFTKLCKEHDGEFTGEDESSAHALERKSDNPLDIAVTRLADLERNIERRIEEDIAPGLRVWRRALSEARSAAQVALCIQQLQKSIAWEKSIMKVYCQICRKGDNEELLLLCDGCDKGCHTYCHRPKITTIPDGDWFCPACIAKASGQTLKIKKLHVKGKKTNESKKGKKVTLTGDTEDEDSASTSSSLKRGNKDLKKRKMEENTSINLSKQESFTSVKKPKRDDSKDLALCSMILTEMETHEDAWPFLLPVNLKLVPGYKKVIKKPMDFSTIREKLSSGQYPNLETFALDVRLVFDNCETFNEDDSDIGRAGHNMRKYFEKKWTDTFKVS

In this assay the target is Bromodomain adjacent to zinc finger domain protein 2B (Homo sapiens) (UniProt Q9UIF8). The assay can be described thus: qHTS Assay for Inhibitors of BAZ2B. Further: nearly all actives have a fitted effect of over 60% in size. The following applies: AlphaScreen BAZ2B-H3K14Ac peptide displacement; series mostly up to 114 µM. The gist of the method:
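Protein-peptide AlphaScreen: BAZ2B 50 nM, b-H3K14Ac 50 nM, 1x PBS pH 7.4 + 0.01% Tween-20. Preincubation 30 min RT; cpd 30 min RT (top 110 uM); beads 20 min RT, light-protected.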
`CC(=O)Nc1nc(C)c(-c2csc(Nc3ccc(S(N)(=O)=O)cc3)n2)s1`: the Potency result is “inactive”. For `CCCCn1cc(S(=O)(=O)c2ccc(OCC)cc2)c(=O)c2cc(OC)c(OC)cc21` the value was “inactive”; for `CCN(CCCNC(=O)Cn1ncc2c3ccccc3n(C)c2c1=O)Cc1ccccc1`, “inactive”. The value for `COCn1c(COc2ccccc2)nc2ccccc21` was “inactive”; that for `O=c1cc2nc(-c3ccccc3)nc(SCCOc3ccc(Cl)cc3)n2[nH]1` was 50.1 µM (active); that for `CSC(=S)N/N=C/c1c[nH]c2ccccc12` was 35.5 µM (active). For `CN(C(=O)CSc1nc2ccc(NC(=O)COc3ccccc3)cc2s1)c1ccccc1` the value was “inactive”; for `Cn1c(=O)n(Cc2c(F)cccc2Cl)c(=O)c2c1nc1n2CCN1c1ccc(F)cc1`, “inactive”; for `O=C(CSc1nc2nccnc2c(=O)n1CCc1c[nH]c2ccccc12)Nc1ccccc1F`, “inactive”. With `Cc1ccc(NC(=O)CCN2C(=O)c3ccccc3C2=O)cc1C`, the Potency result was “inactive”. For `COc1ccc(/C=C(/CC(=O)Nc2ccc(C)cc2)c2nc3ccccc3s2)cc1` the value was “inactive”; for `COc1ccc(NC(=O)CSC2=Nc3ccccc3C3=NC(CC(=O)NCc4ccccc4OC)C(=O)N23)cc1Cl` (centres undefined), “inactive”. For `O=C(Nn1cc(C(=O)N2CCN(c3ccccc3F)CC2)c2ccccc2c1=O)c1cnccn1` the value was 28.2 µM (active); for `COCCNC(=O)c1ccc2c(c1)N=C(C)c1cc(C)ccc1S2`, “inactive”. The value for `O=C(CCCn1c(=O)c2cccn2c2cccnc21)NCc1ccc(F)cc1` was “inactive”; that for `O=C(CCCl)Nc1ccc(S(=O)(=O)NCc2ccco2)cc1` was “inactive”; that for `Cn1c(C(=O)Nc2cccc(C(F)(F)F)c2)cc2c(=O)n3ccccc3nc21` was “inactive”.

`CCOC(=O)c1ccc(NC(=O)CC2C(=O)N(c3ccccc3)C(=O)N2Cc2cccs2)cc1` (centres undefined): the Potency result was “inactive”. As to `Cc1cc(/C=C2/SC(=O)N(CC(=O)N3CCCC3)C2=O)c(C)n1C`, the Potency entry was “inactive”.

As to `Cn1nnnc1SCCCNCc1cccc(OCc2ccc(Cl)cc2)c1`, the Potency entry was “inactive”. The value for `COc1ccc(CN2C(=O)C(NC(=O)c3cccc(C)c3)(C(F)(F)F)N=C2c2ccccc2)cc1` (centres undefined) was “inactive”. As to `COc1ccc(Cc2nnc(NC(=O)Cc3cccs3)s2)cc1`, the Potency is 44.7 µM (active).

Turning to `CCc1ccc(NC(=O)c2sc3nc4c(cc3c2N)CN(CC)CC4)cc1`, the Potency is 35.5 µM (active). `COc1ccc(CNC(=O)/C(C#N)=C/c2cccc(OC)c2OC)cc1`: the Potency result was “inactive”. Regarding `CC(C)CNc1ncnc2c1nnn2C`, the Potency result was “inactive”.

As for `O=Cc1c(N2CCN(c3cccc(Cl)c3)CC2)nc2ccccn2c1=O`, the Potency entry was “inactive”. For `COC(=O)c1ccc(NC(=O)c2cc(S(=O)(=O)N3CCC(C)CC3)cn2C)cc1` the value was “inactive”; for `Cc1cnc(NC(=O)c2ccccn2)s1`, 35.5 µM (active); for `O=C(Cn1cc(SCc2cccc(Cl)c2)c2ccccc21)N1CCCCC1`, “inactive”. For `Cc1ccc(Cl)cc1NC(=O)/C(C#N)=C\c1cn(Cc2ccc(F)cc2)c2ccccc12` the value was “inactive”. Regarding `COc1ccc2c(c1)C(C)=CC(C)(C)N2C(=O)Nc1ccccc1`, the Potency was 50.1 µM (active). The value for `COc1ccc(C(=O)NCC(c2ccc(N(C)C)cc2)N2CCc3ccccc32)c(OC)c1` (centres undefined) was “inactive”; that for `COc1ccc(Cn2c(=O)n(-c3ccccc3C)c(=O)c3c4c(sc32)CN(C(C)=O)CC4)cc1` was “inactive”; that for `COc1ccccc1N1CCN(C(CNC(=O)C(=O)NCc2ccc(C)cc2)c2cccnc2)CC1` (centres undefined) was “inactive”. Turning to `Cc1cc(/C=C2/SC(=O)N(CC(=O)OC(C)C)C2=O)c(C)n1C`, the Potency entry is “inactive”. For `COc1cc(/C=N/NC(=O)c2ccc(N3CCCC3=O)cc2)ccc1O` the value was “inactive”; for `CCC(=O)N1CCc2cc(CNC(=O)Nc3ccccc3Cl)ccc21`, “inactive”; for `CCCC1CCC(=NNC(=S)NCCc2ccccc2)CC1` (centres undefined), 10 µM (active).

As for `C[C@]1(C(=O)NCCc2c[nH]c3ccccc23)C=C[C@@H](Cc2ccccc2)N1C(=O)c1ccccc1`, the Potency is 79.4 µM (active). For the compound `O=C(Nc1ccc(Oc2ccccc2)cc1)C1CCN(S(=O)(=O)c2ccc(Cl)cc2)CC1`, the Potency entry is “inactive”. For `CCOc1c(CNCc2ccc(C(=O)O)cc2)cccc1OC` the value was “inactive”; for `COc1cccc(CNC(=O)Cn2c(=O)c3cccn3c3ccc(F)cc32)c1OC`, “inactive”; for `CCCSc1nc2sc3c(c2c(=O)n1-c1cccc(Br)c1)CC(C)(C)OC3`, “inactive”. Take `COc1cc(C)ccc1OCCSc1nc2ccc(NC(=O)c3ccc(C)cc3)cc2s1`: the Potency entry was “inactive”. For `NC(=O)NC(CC(=O)NNC(=O)c1ccccn1)c1ccc(Cl)cc1` (centres undefined) the value was “inactive”. For `Cc1nnc(N2CCC(C(=O)Nc3ccc(F)cc3)CC2)c2nn(-c3ccc(Cl)cc3)c(C)c12` the value was “inactive”. The value for `NC1=NN(c2cccc(C(=O)O)c2)C(=O)C1` was “inactive”; that for `CC1CN(C(=O)N2CCC(C(=O)NCc3ccco3)CC2)c2cc(Cl)ccc2O1` (centres undefined) was “inactive”; that for `Cc1nn2c(=O)cc(COC(=O)c3cccc(NC(=O)COc4ccccc4Cl)c3)nc2s1` was “inactive”. As for `O=S(=O)(NCC(c1ccco1)N1CCOCC1)c1cc(F)ccc1F` (centres undefined), the Potency result was “inactive”.

For `Cc1ccc(NS(=O)(=O)c2ccc(N/N=C/c3ccccc3OCC(=O)O)c([N+](=O)[O-])c2)c(C)c1`, the Potency was 7.94 µM (active). For `COc1cccc(CNC(=O)CSc2c3c(nc4cc(Cl)ccc24)CCCC3)c1` the value was “inactive”.

`Cc1ccc(Cl)cc1NC(=O)CCS(=O)(=O)c1ccc(Br)s1`: the Potency result was “inactive”.

Turning to `Cc1cccc(C(CC(=O)NCC2(c3ccccc3)CCCC2)c2ccccc2)c1O` (centres undefined), the Potency result was “inactive”. The value for `COc1cccc(C2Nc3cccc4cccc(c34)N2)c1` was 35.5 µM (active).

On to `CCC1CCCCN1Cc1c(O)ccc2c(=O)c(Oc3ccccc3Cl)c(C(F)(F)F)oc12` (centres undefined), for which the Potency result was “inactive”. For `CSCCC(NC(=O)c1ccco1)C(=O)OCC(=O)Nc1ncc(Cl)c(C)c1Cl` (centres undefined) the value was “inactive”; for `Cc1ccc(SCC(=O)Nc2ccc3oc(-c4ccccc4C)nc3c2)cc1`, “inactive”. Turning to `Oc1c(CN2CCN(c3ccc(F)cc3)CC2)cc(Cl)c2cccnc12`, the Potency was 22.4 µM (active).

In the case of `CCCNC(=O)c1ccc2c(c1)ncn2-c1ccc(C)cc1C`, the Potency entry was “inactive”. For `O=C(CN1c2ccccc2S(=O)(=O)c2ccccc21)Nc1cccc(C(F)(F)F)c1` the value was “inactive”; for `COc1cc(OC)cc(C(=O)Nc2ccc3nc(Nc4cccc(C(F)(F)F)c4)cc(C)c3c2)c1`, “inactive”. The value for `COc1cccc(/C=N/Nc2ccc(Cl)nn2)c1` was “inactive”; that for `CC(C)CC(=O)NCC(c1ccc2c(c1)OCO2)N1CCN(c2ccc(F)cc2)CC1` (centres undefined) was “inactive”. The value for `O=C(Nc1ccc(C(=O)O)c(O)c1)c1ccccc1` was “inactive”; that for `Cc1cccc(C(=O)N2CCc3c([nH]c4ccccc34)C2CC(C)C)n1` (centres undefined) was “inactive”; that for `COc1ccc(CCNC(=O)CCc2ccccc2O)cc1OC` was “inactive”. In the case of `Cc1ccccc1Nc1nc(N)nc(CN2CCN(c3ccccn3)CC2)n1`, the Potency was 50.1 µM (active). With `O=S(=O)(c1ccc(Br)cc1)c1nnn2c1nc(N1CCOCC1)c1sccc12`, the Potency entry is “inactive”.

Take `COc1cc(C(=O)NCC(c2ccc(Cl)cc2)N2CCOCC2)cc(OC)c1OC` (centres undefined): the Potency entry was “inactive”. The value for `Cc1ccc(CN(C(=O)COc2ccc(Cl)cc2C)C2CCS(=O)(=O)C2)o1` (centres undefined) was “inactive”; that for `O=c1[nH]c(NCCO)nnc1Cc1ccc(Cl)cc1` was “inactive”. The value for `COc1ccc2oc(-c3ccc(C)c(NC(=O)c4sc5ccccc5c4Cl)c3)nc2c1` was “inactive”; that for `Cc1ccc(N2CC(c3nnc(Cc4ccccc4Cl)o3)CC2=O)cc1` (centres undefined) was “inactive”. Regarding `O=C(CSc1nc(Nc2ccc(F)c(F)c2)c2ccccc2n1)c1ccc(Cl)cc1`, the Potency result was “inactive”. As to `COc1ccc(C2C(=O)N(C3CCCCCC3)CC(=O)N2CCc2ccc(Cl)cc2)cc1OC` (centres undefined), the Potency entry was “inactive”.

`COc1ccc(Cn2c(=S)[nH]c3cc(C(=O)NCCCN4CCOCC4)ccc3c2=O)cc1`: the Potency result was “inactive”. For `COc1cccc(/C=N\NC(=O)C2=NNC(=O)C2C)c1O` (centres undefined) the value was 50.1 µM (active).

Turning to `CC1CCN(S(=O)(=O)c2ccc3c(ccn3CC(=O)O)c2)CC1`, the Potency entry is “inactive”. The value for `COc1ccc(N2CCN(C(=O)CSCc3nc(-c4ccccc4Cl)oc3C)CC2)cc1` was “inactive”; that for `COc1ccc2[nH]cc(CCN3C(=O)c4ccc(C(=O)O)cc4C3=O)c2c1` was “inactive”.

As for `Cc1ccc(Cn2c(=O)n(-c3ccc(C)cc3)c(=O)c3c2c2cc(C)ccc2n3C)cc1`, the Potency result was “inactive”.

Take `COc1ccc(N2CCC(CNC(=S)Nc3c(C)cccc3C)C2)cc1` (centres undefined): the Potency is 39.8 µM (active). For `CC1=C(C(=O)OCC(C)C)C(c2ccc(OCc3ccccc3)cc2)N2C(=O)CCSC2=N1` (centres undefined) the value was “inactive”; for `Cc1ccc(CN2COc3cc(C)c4c(oc(=O)c5ccccc54)c3C2)cc1`, “inactive”. `COc1cc2[nH]c(=O)n(Cc3ccc(C(=O)NCc4ccc(C)cc4)cc3)c(=O)c2cc1OC`: the Potency result is “inactive”.

As for `COc1cccc(S(=O)(=O)NCc2ccc(C(=O)NCc3ccccn3)cc2)c1`, the Potency result is “inactive”. For `O=C(c1ccc(Br)cc1)N(Cc1cccs1)c1ccc(F)cc1` the value was “inactive”; for `CCN(C(=O)Cn1cnc2sc(C)c(S(=O)(=O)N3CCN(c4ncccn4)CC3)c2c1=O)c1ccccc1F`, “inactive”; for `CCc1nnc(NC(=O)c2cc(S(=O)(=O)N3CCCCC3)ccc2C)s1`, “inactive”. For `CCOc1ccc(C(=O)Nc2ccc3nc4c(c(Nc5ccccc5OC)c3c2)CCCC4)cc1` the value was 17.8 µM (active); for `CCC(=O)Nc1ccc2nc(SCC(=O)N3CCc4ccccc43)sc2c1`, “inactive”. The value for `O=S1(=O)CCN(Cc2ccccc2Cl)CC1` was “inactive”.

As to `COc1cccc(NC(=S)NCc2ccccn2)c1`, the Potency result is “inactive”. For `O=S(=O)(c1ccc(NC(=S)NN=C(C2CC2)C2CC2)cc1)N1CCOCC1` the value was “inactive”; for `CN(C)/N=C/c1cc(Cl)cc([N+](=O)[O-])c1O`, 44.7 µM (active). Regarding `CN(CC#CCC(c1ccccc1)c1ccccc1)C(C)(C)C`, the Potency result is “inactive”. The value for `COc1ccc(CCNCc2c(-c3ccccc3)n(C)c3ccccc23)cc1` was 50.1 µM (active); that for `N#Cc1nc(-c2cccc3ccccc23)oc1N` was “inactive”.

These data come from PubChem BioAssay AID504333 (National Center for Advancing Translational Sciences (NCATS), 2011).
